High-throughput results as filed in PubChem.
Only some compounds are listed: those with a hit (about 4% of all), similar ones and a draw of the others.
Rv3671c inh: Rv3671c serine protease inhibitors, primary screen, biochemical, fluorescence polarization, M. tuberculosis H37Rv; P9WHR9; inhibition, % at 5.96 µM; 0.048% of 320,000 active; AID 2606, 2010; in the data active means inhibition above about 38%;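 further: extracellular domain of Rv3671c used as enzyme; 0% = enzyme with DMSO and 100% = no enzyme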
Mtb bLac sens: beta-lactam sensitization of Mtb H37Rv, H37Rv; M. tuberculosis H37Rv growth with meropenem, percent inhibition; inhibition, % at 25 µM; 0.27% of 330,000 active; call rule not given here;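 further: growth measured after seven days incubation then overnight dye step; 0% = bacteria only wells and 100% = bacteria with antibiotic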
Mtb FBA inh: Mtb FBA enzyme inhibitors, primary screen, biochemical, fluorescence, strain H37Rv; Fructose-bisphosphate aldolase (Mycobacterium tuberculosis (strain ATCC 25618 / H37Rv)), …; purified M. tuberculosis FBA, fluorescence read-out; 2.3% of 360,000 active; inhibition, % at 1 µM; AID 588726, 2011; in the data active means inhibition above about 27%;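 further: 0% = vehicle and 100% = reference inhibitor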
Target sequence (P9WQA3 whole entry, looked up): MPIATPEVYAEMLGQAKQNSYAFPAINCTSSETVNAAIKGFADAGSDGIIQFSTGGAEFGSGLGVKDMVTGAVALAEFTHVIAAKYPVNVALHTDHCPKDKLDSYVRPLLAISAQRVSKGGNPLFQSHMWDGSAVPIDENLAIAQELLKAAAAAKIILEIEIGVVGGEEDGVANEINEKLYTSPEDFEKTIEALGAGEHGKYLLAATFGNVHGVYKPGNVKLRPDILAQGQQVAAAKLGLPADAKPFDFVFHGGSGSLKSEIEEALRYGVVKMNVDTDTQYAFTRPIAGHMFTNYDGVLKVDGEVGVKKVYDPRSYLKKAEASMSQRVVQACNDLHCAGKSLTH
RecA intein inh: Mtb RecA intein splicing inhibitors, primary screen, biochemical, fluorescence, HTS. Protein RecA (Mycobacterium tuberculosis (strain ATCC 25618 / H37Rv)), P9WHJ3. cell-free RecA intein splicing. inhibition, % (concentration not given with the values). 0.75% of 290,000 active. AID 2221, 2009; in the data active means inhibition above about 30%; inconclusive means no clear call, values can overlap the other calls;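 further: 0% = vehicle wells and 100% = reference inhibitor control wells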
UGM FP inh: M. tuberculosis UGM enzyme inhibitors, primary screen, biochemical, fluorescence polarization, single point; UDP-galactopyranose mutase (Mycobacterium tuberculosis (strain ATCC 25618 / H37Rv)), …; purified UGM, fluorescence polarization probe displacement; inhibition, % at 10 µM; 0.06% of 320,000 active; AID 504406, 2011; in the data active means inhibition above about 10%, passing the limit was not always enough; inconclusive means no clear call, values can overlap the other calls
GDH-TPI inh: GDH-TPI coupling enzyme inhibitors, primary screen, artefact control for M. tuberculosis FBA inhibitor project, biochemical, absorbance, full deck. 1.2% of 360,000 active. inhibition, % at 4.8 µM. GDH-TPI coupled enzyme counterscreen, NADH absorbance. AID 588335, 2011; in the data active means inhibition above about 30%;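 further: 0% = DMSO wells and 100% = wells lacking the enzyme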
Active calls of the source: *; i = inactive; u = inconclusive; x = not tested or not shown; + = active, no number; ! = not active in a repeat.

SMILES	Rv3671c inh	Mtb bLac sens	Mtb FBA inh	RecA intein inh	UGM FP inh	GDH-TPI inh
Cc1ccc2[nH]c3c(=O)n(N)c(=O)[nH]c3c2c1	-4.4	-12.3	119.2*	1.3	-0.9	10.3
COc1ccc(-c2nsc(C(=O)N(c3ccc(F)cc3)C(C(=O)NC3CCCC3)c3ccc(OC)cc3)c2N)cc1 (stereo unspecified)	-9.5	10.6	-0.5	-2.0	-2.3	31.1*
CCCCc1cc(=O)oc2c(CN(C)C)c(O)ccc12	2.6	-0.5	x	-78.2	-2.2	27.7
CC(=O)c1c(C)[nH]c(C(=O)Nc2cccc(S(=O)(=O)N3CCCC3)c2)c1C	-5.9	0.1	0.3	x	1.8	6.0
COc1cc2[nH]c3c(Cl)ncnc3c2cc1OC	3.4	-3.7	3.5	1.3	-0.4	11.8
O=C(N/N=C/c1ccc(O)cc1)c1ccc(NC(=O)c2ccccc2Br)cc1	-10.8	87.7	-4.2	-0.9	0.6	42.5*
CCOC(=O)C1CCN(C(=O)c2ccc3c(c2)C(=O)N(c2ccccc2C)C3=O)CC1	2.5	1.3	0.3	-0.9	-1.7	-2.1
Cc1n[nH]c(C)c1N1C(=O)c2cccc3c(N4CCCCCC4)ccc(c23)C1=O	18.9	67.8	-18.2	-70.2	13.6*	10.4
CCCC1S/C(=N/N=C/c2ccco2)NC1=O (stereo unspecified)	-9.2	7.2	-1.4	-1.6	-3.0	28.3
O=C(CSc1nnc(-c2c[nH]c3ccccc23)o1)N(Cc1ccccc1)c1ccc(F)cc1	-89.8	-5.5	3.2	1.0	0.2	18.4
Nc1nonc1-n1nnc(C(=O)N/N=C/c2ccc(O)cc2)c1COc1ccc(F)cc1	-6.4	-0.4	-2.0	-3.3	-1.6	32.4*
CC1(C(=O)NS(=O)(=O)c2ccc(Cl)cc2)CCN1C(=O)c1ccccc1CCc1ccccc1 (stereo unspecified)	x	x	2.8	x	x	12.4
CCOC(=O)C1CCN(C2=C(NS(=O)(=O)c3ccc(Cl)cc3)C(=O)c3ccccc3C2=O)CC1	9.5	2.9	129.0*	13.7	0.2	0.3
CC(=O)Nc1ccc(C=NNc2ccc(S(=O)(=O)Nc3ccccc3C(=O)O)cc2[N+](=O)[O-])cc1	26.1	5.0	-2.0	x	0.9	48.5*
Cc1cc(=O)oc2cc(OC(=O)c3ccco3)ccc12	x	x	193.8*	9.8	x	-2.5
O=C(NC1CCCCC1)C(c1cccnc1)N(C(=O)CCl)c1ccccc1Cl (stereo unspecified)	-0.4	7.5	2.7	10.0	1.4	2.2
CCN1C(=O)/C(=C\N(C)C)NC1=S	-5.2	0.3	-3.6	-0.2	-0.6	33.6*
COC(=O)c1nc(-c2ccc(C)cc2)oc1N(C)C	0.4	-1.5	114.6*	1.0	-0.5	17.5
CN(C)c1ccc(/C=N/NC(=O)c2nnn(-c3nonc3N)c2CN(C)c2ccccc2)cc1	5.5	-2.5	8.1	-6.2	-0.6	30.8*
CCOc1cc(/C=C2\SC(=S)N(C(C(=O)O)c3ccccc3)C2=O)ccc1O (stereo unspecified)	-63.5	0.0	-18.4	7.0	-10.6	37.5*
COC(=O)CC(NC(=S)NC(=O)c1ccccc1)c1ccc(Br)cc1 (stereo unspecified)	-5.7	0.2	3.0	9.0	-3.2	0.0
CCOC(=O)c1ccc2nc(C(F)(F)F)[nH]c(=O)c2c1	-0.7	10.5	42.0*	x	3.1	4.8
Nc1ccn(CC(=O)NCCNc2ccc([N+](=O)[O-])cn2)c(=O)n1	-4.9	-1.6	2.8	x	2.5	32.8*
O=C(Cn1cnnn1)NC1CCCN(Cc2ccccc2F)C1 (stereo unspecified)	9.9	2.6	-0.2	-1.6	-0.4	-8.2
COc1ccc(N(C(=O)Cc2cccs2)C(C(=O)NC2CCCC2)c2ccncc2)cc1 (stereo unspecified)	7.1	-8.5	-2.2	-4.8	1.6	-15.7
SMILES	Rv3671c inh	Mtb bLac sens	Mtb FBA inh	RecA intein inh	UGM FP inh	GDH-TPI inh
O=C(O)c1ccc(Nc2nc(-c3cccnc3)cs2)cc1O	-5.8	90.2	-2.0	0.3	-3.0	43.4*
O=C(CN1CCCCCC1)Nc1ccccc1C(=O)Nc1ccccc1	2.4	-6.0	-0.8	1.2	-0.2	-1.4
O=C(c1cc(Cl)ccc1OCc1ccccc1)N1CCOCC1	-3.3	-7.2	-1.9	1.8	-0.4	-1.7
COc1ccccc1/C=C/c1nc(S(=O)(=O)c2ccccc2)c(N(C)C)o1	-2.4	5.4	6.5	-0.5	-1.4	16.9
N=C1/C(=C\c2coc3ccccc3c2=O)C(=O)N=C2SC(c3ccncc3)=NN12	-22.0	3.7	7.8	-1.2	-1.8	32.1*
COC(=O)c1ccc2c(C)c(C3(O)CCCCC3)[nH]c2c1	-3.6	-1.3	+	x	-3.2	16.8
N#CC(c1ccc(O)cc1)N1CCN(C(C#N)c2ccc(O)cc2)CC1 (stereo unspecified)	x	x	-1.2	x	x	82.1*
Oc1c(Br)cc(/C=N/NC(=S)NCc2ccco2)cc1Br	2.0	2.0	11.1	3.4	2.6	32.9*
CC(=O)c1ccc(N2CCN(c3ccc(S(=O)(=O)NCCN(C)C)cc3[N+](=O)[O-])CC2)cc1	3.2	-2.4	-5.3	4.4	2.4	14.7
CCOCCCNC(=O)c1ccc(CN2CCc3ccccc3C2)cc1	x	x	-5.0	x	x	0.0
O=C(N/N=C/c1c(O)n(-c2ccccc2)c(=O)[nH]c1=O)c1ccncc1	-32.0	98.6	1.7	-9.7	3.2	31.3*
CCc1cc(=O)oc2c3c(cc(OCC(=O)NCCC(=O)O)c12)OC(C)(C)CC3	-4.3	-4.2	177.0*	-3.8	2.5	11.6
CCCCN(CC)Cc1c(O)ccc2c3c(c(=O)oc12)CCC3	5.3	-6.0	x	-61.2	-0.6	21.9
O=C(COc1ccc2c3c(c(=O)oc2c1)CCCC3)NCc1cccnc1	-0.4	8.9	7.3	-1.2	1.1	0.0
COCCCNC1=C(Cl)C(=O)c2ccccc2C1=O	-1.1	4.0	-1.3	18.6	-1.7	6.2
CCN(CC)c1ccc(C(=O)OCC(=O)NCC2CCCO2)cc1 (stereo unspecified)	-7.4	-1.1	-0.3	1.1	-1.6	31.8*
COCCNC(=O)c1cc2c(=O)n3cccc(C)c3nc2n1C	-2.7	-4.9	18.6	-4.9	0.3	9.0
Cc1cc(S(=O)(=O)N2CCOCC2)ccc1NC(=O)c1ccc(F)cc1	-3.1	-11.7	2.0	1.3	-1.1	6.5
CC(=O)NCCn1c(SCC(=O)c2ccccc2)nc2ccccc2c1=O	-0.2	3.3	-0.2	-2.6	0.6	32.7*
N#Cc1cn(CC(=O)NCC2CCCO2)c2ccccc12 (stereo unspecified)	1.3	3.3	-1.8	-2.5	-1.2	1.2
O=C(Oc1cncc(Cl)c1)c1sccc1Cl	0.8	3.1	-2.8	8.9	3.4	8.6
COc1ccc(NC(=O)c2sc3nc(-c4cccnc4)ccc3c2N)cc1OC	-2.1	-5.7	-1.1	-10.4	6.6	43.5*
